Records with an inconclusive call do not appear. Active and inactive are the calls of the source. The call rests on the fitted dose curve; tested in HEK293 reporter line.
Experiment: qHTS for Inhibitors of the Functional Ribonucleoprotein Complex (vRNP) of Lassa (LASV) Arenavirus: LASV Primary Screen - GLuc reporter signal (AID 1347082); further: nearly all actives have a fitted effect of over 60% in size
Details: LASV minigenome vRNP, Gaussia luciferase reporter; series mostly up to 57.5 µM; activity change, negative = inhibition: at the top concentration
On the % scale 0 is the no-effect control and ±100 the full control effect; potency means the concentration at half of the fitted maximal effect.

Row | Compound | activity change, negative = inhibition | Potency
1 | CC(C)NP(=O)(NC(C)C)OP(=O)(NC(C)C)NC(C)C | 5.65% (inactive) | 
2 | CN1C2CCC1CC(OC(c1ccccc1)c1ccccc1N)C2 (stereo unspecified) | -4.16% (inactive) | 
3 | NCCCP(=O)(O)O | 4.79% (inactive) | 
4 | O=[N+]([O-])c1ccc2nc(N3CCNCC3)ccc2c1 | -11.3% (inactive) | 
5 | NC(Cc1cc(O)c(O)cc1O)C(=O)O (stereo unspecified) |  | inactive
6 | O=[N+]([O-])c1cc(O)c(O)c([N+](=O)[O-])c1 | 13.4% (inactive) | 
7 | NCCc1c[nH]c2ccc(C(N)=O)cc12 | 7.6% (inactive) | 
8 | CC(Cc1ccc(OCC(=O)O)cc1)NCC(O)c1cccc(Cl)c1 (stereo unspecified) | -0.19% (inactive) | 
9 | CC(C)(C)c1o[nH]c(=O)c1CC(N)C(=O)O (stereo unspecified) | -8.66% (inactive) | 
10 | OC1CCCCC1N1CCC(c2ccccc2)CC1 (stereo unspecified) | 8.13% (inactive) | 
11 | CNc1ccc2oc(C[C@H]3O[C@@]4(CC[C@H]3C)O[C@H]([C@H](C)C(=O)c3ccc[nH]3)[C@H](C)C[C@H]4C)nc2c1C(=O)O |  | 7.08 µM (active)
12 | CC12NC(Cc3ccccc31)c1ccccc12 (stereo unspecified) | 13.1% (inactive) | 
13 | N=C(N)c1ccc(CS(=O)(=O)F)cc1 | 2.35% (inactive) | 
14 | Clc1cc(I)cc(Cl)c1NC1=NCCN1 | -0.202% (inactive) | 
15 | CC(=O)OCC1=C(C(=O)O)N2C(=O)[C@@H](NC(=O)CCC[C@@H](N)C(=O)O)[C@H]2SC1 | 9.35% (inactive) | 
16 | CCCN(CCC)[C@H]1CCc2c(F)ccc(O)c2C1 | -7.58% (inactive) | 
17 | CN1CCc2cc(O)cc3c2[C@H]1Cc1ccc(O)c(O)c1-3 | 2.84% (inactive) | 
18 | Cc1sc2ccccc2c1CC1=NCCN1 | 3.32% (inactive) | 
19 | CCOC(=O)c1ncn2c1[C@@H]1CCCN1C(=O)c1cc(OC)ccc1-2 | -0.9% (inactive) | 
20 | CC(=O)c1c(O)c(C)c(O)c(Cc2c(O)c3c(c(C(=O)/C=C/c4ccccc4)c2O)OC(C)(C)C=C3)c1O |  | inactive
21 | CN1CC[C@@]2(C)c3cc(OC(=O)Nc4ccccc4)ccc3N(C)[C@@H]12 | -3.3% (inactive) | 
22 | Nc1ccc(CCN2CCN(c3cccc(C(F)(F)F)c3)CC2)cc1 | -22.7% (inactive) | 
23 | COc1ccc2[nH]cc(CCN)c2c1 | -2.81% (inactive) | 
24 | Oc1ccc2c3c1O[C@H]1c4[nH]c5ccccc5c4C[C@@]4(O)C(C2)N(CC2CC2)CCC314 (stereo partly specified) | 3.57% (inactive) | 
25 | CC(C)(O)[C@@H]1C2OC(=O)[C@@H]1[C@]1(O)C[C@H]3O[C@]34C(=O)O[C@H]2[C@]14C (tested in a mixture with another compound) | 0.337% (inactive) | 
26 | CN1CC[C@@]2(C)c3cc(O)ccc3N(C)C12 (stereo partly specified) | 4.06% (inactive) | 
